Assay [1] addresses T1, Aspartate--tRNA(Asp/Asn) ligase (Mycobacterium tuberculosis (strain ATCC 25618 / H37Rv)) (UniProt P9WFW3).
T1 sequence (whole entry): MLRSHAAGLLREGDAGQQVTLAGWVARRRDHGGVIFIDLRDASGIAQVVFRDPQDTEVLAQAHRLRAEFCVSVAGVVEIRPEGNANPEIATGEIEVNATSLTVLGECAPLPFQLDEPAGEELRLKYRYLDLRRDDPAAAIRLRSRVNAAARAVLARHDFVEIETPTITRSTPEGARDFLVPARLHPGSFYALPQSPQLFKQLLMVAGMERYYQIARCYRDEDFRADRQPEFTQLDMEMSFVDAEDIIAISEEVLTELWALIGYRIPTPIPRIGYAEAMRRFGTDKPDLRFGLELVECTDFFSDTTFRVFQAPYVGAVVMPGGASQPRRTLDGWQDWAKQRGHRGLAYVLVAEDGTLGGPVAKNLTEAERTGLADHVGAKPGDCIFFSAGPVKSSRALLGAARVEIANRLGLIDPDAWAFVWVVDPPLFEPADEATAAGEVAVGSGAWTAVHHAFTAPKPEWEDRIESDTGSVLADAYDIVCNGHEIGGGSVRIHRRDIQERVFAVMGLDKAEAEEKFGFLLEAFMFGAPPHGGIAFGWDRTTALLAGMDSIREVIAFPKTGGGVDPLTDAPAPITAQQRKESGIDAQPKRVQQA
The assay can be described thus: Assay for Asp RNA synthetase-1 from Mycobacterium tuberculosis. Type of assay: functional. Set-up: scale not given: direction of the effect not stated beside the values. Conditions: 30 µM.

Assay [2] has as its target Shiga toxin 2 (Escherichia coli O157:H7) (UniProt P09385+P09386). The assay can be described thus: E. coli 0.157:H7 Shiga Toxin SOP - stx2 screening assay. Format: functional. Set-up: scale not given: direction of the effect not stated beside the values. As to conditions: 30 µM.

As for `Cc1cc(OCC(=O)NC(C)c2ccc(N3CCOCC3)cc2)no1` (stereo unspecified), the Percent Effect in assay [1] is 5.44%; in assay [2], -21.7%.

Regarding `CCc1cnc(N)nc1NCCN1CCCCC1`, the figures for the Percent Effect in assay [1] and in assay [2] were 0.268% and -30.3%, respectively.

Take `COc1ccc(CC(=O)N2CCCN(c3ccc(C#N)cc3)CC2)cc1`: the Percent Effect in assay [1] was 5.93%; in assay [2], -7.8%.

`CN(CCCNc1cc(N2CCCC2CO)ncn1)S(C)(=O)=O` (stereo unspecified): the Percent Effect in assay [1] was 7.01%; in assay [2] it was -30%.

With `COc1cccc(CN2CCOC(Cn3nc(C)cc3C)C2)c1` (stereo unspecified), the figures for the Percent Effect in assay [1] and in assay [2] were 1.48% and -0.88%, respectively.

Consider `Cc1ccc(C(=O)N2C[C@@H](OCC3CCOCC3)[C@H]3OCCC[C@H]32)o1`, for which the Percent Effect in assay [1] is -0.93%; in assay [2] it was -15.3%.

For the compound `C=Cn1ncc(CN2C[C@@H]3CCCN3C[C@H]2CCSC)c1C`, the Percent Effect is 1.89% in assay [1] and -18.3% in assay [2].

As to `CN1[C@H](Cn2cncn2)C[C@@H]2CN(Cc3cccc(C#N)c3)CC[C@@H]21`, the Percent Effect in assay [1] is 0.0985%; in assay [2], -24.3%.

As to `O=C(N1CCCC1)N1CCO[C@H]2[C@@H](Oc3ccccn3)CC[C@@H]21`, the Percent Effect was -4.07% in assay [1] and -9.25% in assay [2].

As for `COCC(C)(O)CNC(=O)COc1ccccc1OC` (stereo unspecified), the figures for the Percent Effect in assay [1] and in assay [2] were -4.69% and -2.25%, respectively.

For the compound `COc1ccnc(N2CCN(C(=O)c3csc(C4CC4)n3)CC2)n1`, the results for the Percent Effect in assay [1] and in assay [2] were -0.494% and -2.7%, respectively.

Turning to `COCCN1CCC(CNC(=O)c2cc(C)cc(C)c2)C1` (stereo unspecified), the figures for the Percent Effect in assay [1] and in assay [2] were -2.92% and -3.77%, respectively.

`O=C(NCCC1=CCCCC1)NCc1nnc2n1CCC2`: the Percent Effect in assay [1] amounted to 2.5%; in assay [2] it was 24.3%.

With `CCCNC(=O)COc1ccc(C)cn1`, the figures for the Percent Effect in assay [1] and in assay [2] were -4.7% and -36.7%, respectively.

On to `CCNC(=O)c1ncn2c1CN(C)S(=O)(=O)c1ccccc1-2`, for which the Percent Effect is -3.46% in assay [1] and -5.52% in assay [2].

As to `CCc1ccccc1CN1CC[C@@H](NC(=O)c2cccnc2)[C@H](O)C1`, the Percent Effect is -4.34% in assay [1] and -1.07% in assay [2].

`O=C(Cn1cnnn1)N1CCCCC1Cn1cccn1` (stereo unspecified): the Percent Effect was -0.885% in assay [1] and 9.78% in assay [2].

As for `CC(C(=O)Nc1ccc(N2CCCC2)nc1)n1ccnc1` (stereo unspecified), the Percent Effect in assay [1] is 1.62%; in assay [2], -37.2%.

(Values after ChEMBL document CHEMBL3988442, “University of Dundee, Small-Polar-MMV Screening Library” (2021).)
